Screens: PubChem, National Center for Advancing Translational Sciences (NCATS)
Only some compounds are listed: those with a hit (about 2.4% of all), similar ones and a draw of the others.
D2 PAM-1: human D2 receptor positive allosteric modulation; P14416; DiscoveRx D2 beta-arrestin cells, luminescence, 90 min; 100% = 57 uM dopamine signal; potentiation, % (no concentration beside the values); 0.23% of 360,000 active; AID 624464; in the data active means potentiation above about 50%; inconclusive means mostly about 30% to 49%
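PathHunter D2 cells, attached overnight at 37 deg C, received compound in DMSO plus dopamine at EC20 (50 nM final) for 90 min at 37 deg C. Beta-arrestin recruitment was read as luminescence after 1 h with detection reagent at ambient temperature.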
D2 ag-1: agonists of human D2 dopamine receptor | P14416 | HEK293 T-REx D2 cells, calcium flux agonist mode | activation, % at 2 µM | 0.53% of 340,000 active;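 active means activation over 3 SD above normal in the single-dose calcium agonist read, cut at about 30% in these data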
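HEK293 Trex D2 cells, tetracycline-induced, o/n 30 C 5% CO2; no-wash Ca dye, RT 30–90 min; 10-cycle baseline, 23 nl cpd added, kinetic Ca read 180 s; agonist hits = positive Ca response.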
D2 PAM-2: positive allosteric modulators of human D2 dopamine receptor | 0.34% of 340,000 active | AID 485347 | HEK293 T-REx D2, calcium flux, EC20 dopamine potentiation | potentiation, % at 10 µM;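 active means potentiation over 3 SD above the plate norm, cut at about 30% in these data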
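Tetracycline-induced HEK293 T-REx cells force-coupled to calcium signalling expressed D2; compounds were pin-added after a 10 s baseline, read kinetically 180 s, then an EC20 dopamine challenge followed with a further 180 s calcium read.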
D2 ag-2: agonists of human D2 dopamine receptor (beta-arrestin); P14416; DiscoveRx PathHunter D2 beta-arrestin, luminescence, 90 min; 100% = 57 uM dopamine signal; activation, % (test concentration not listed); 0.084% of 360,000 active; AID 624465; in the data active means activation above about 40%; inconclusive means between about 15% and that limit
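Agonist mode: compounds alone added to overnight-plated D2 PathHunter cells for 90 min at 37 C, with 57 uM final dopamine (EC100) defining full response. Beta-arrestin recruitment detected by chemiluminescent reagent, read after 1 h at ambient temperature.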
D2 antag: antagonists of human D2 dopamine receptor; P14416; HEK293 TREx D2 cells, calcium flux, dopamine EC80; inhibition, % at 10 µM; 2% of 340,000 active; AID 485344; in the data active means inhibition above about 30%; inactive means below that, where a call was filed
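Cells plated overnight at 30 C with tetracycline; no-wash calcium dye, 30–90 min RT; 10 s baseline; compound pinned; 180 s read; EC80 dopamine added; another 180 s read.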
B2AR arrestin: agonists driving beta-arrestin recruitment to human beta2-adrenergic receptor | beta-arrestin recruitment to beta2AR, cell-based reporter | Potency, µM (series often up to 46.1 µM), usual class: activators | 0.02% of 330,000 active | AID 492947; active means well fitted activation curve with a large enough effect; inconclusive means small, poorly fitted or top-dose-only effect; further: nearly all actives have a fitted effect of over 65% in size
Target sequence (P07550 whole entry, looked up): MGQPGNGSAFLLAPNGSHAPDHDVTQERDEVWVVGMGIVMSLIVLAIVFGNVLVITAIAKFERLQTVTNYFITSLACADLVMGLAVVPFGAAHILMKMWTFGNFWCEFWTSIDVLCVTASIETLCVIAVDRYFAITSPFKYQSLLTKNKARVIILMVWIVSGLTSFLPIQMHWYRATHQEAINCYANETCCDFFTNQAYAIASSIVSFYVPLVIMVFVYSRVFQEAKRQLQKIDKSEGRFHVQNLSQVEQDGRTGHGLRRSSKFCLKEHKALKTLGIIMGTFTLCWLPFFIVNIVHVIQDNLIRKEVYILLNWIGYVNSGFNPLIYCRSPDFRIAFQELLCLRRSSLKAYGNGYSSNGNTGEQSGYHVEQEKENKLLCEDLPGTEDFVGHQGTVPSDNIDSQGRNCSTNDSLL
Each line names hits and unclear results; the compound was inactive in the other large screens.

CSc1ccccc1C(=O)OCC(=O)N1CCCC1=O	D2 PAM-2 52
COc1cc(/C=N/NC(=O)c2cccc3ccccc23)cc(OC)c1O	none
Cc1ccc(-n2nc3c(N4CCC(C(=O)NCc5ccc(C)o5)CC4)nnc(C)c3c2C)cc1	D2 PAM-2 31
CCc1nc2ccc(C(=O)Nc3cc(-c4ccccc4)ccc3OC)cn2c1N(C)CCC(C)C	none (no result: D2 ag-1, D2 PAM-2, D2 antag, B2AR arrestin)
COc1ccc(NC(=S)N(CCCN2CCCC(C)C2)Cc2cccs2)cc1 (centres undefined)	D2 antag 49 (no result: D2 PAM-2)
COc1cc(NC(=O)Cn2cc(S(=O)(=O)N3CCC(C)CC3)c3ccccc3c2=O)cc(OC)c1OC	none (no result: D2 PAM-1, D2 ag-2, D2 antag, B2AR arrestin)
N#Cc1ccc(C23CC4(C2)[C@H](CN(CC2CCCCC2)[C@@H]4c2ccccc2)C3c2ccccc2)cc1 (some centres undefined)	none
c1ccc(SCCOCCN2CCc3ccccc3C2)cc1	D2 antag 75
COC(=O)C1=C(C)NC2=C(C1c1ccc(O)cc1)S(=O)(=O)c1ccccc12 (centres undefined)	none
CC(=O)Nc1ccc(S(=O)(=O)NCC2CCC(C(=O)NCCC(C)C)CC2)cc1 (centres undefined)	none
CSc1nc2ccc(NC(=O)CSc3nnc(N)s3)cc2s1	none
Cn1c(Cc2ccccc2)nnc1SCC(=O)N1CCOCC1	none
CC(C)C(NC(N)=O)C(=O)NC1CCCCC1 (centres undefined)	none (no result: D2 PAM-1, D2 ag-2)
O=C(OCCc1cc2ccccc2c(=O)o1)c1ccc(F)cc1	none
CCCCn1c(CNC(=O)CCC)nc2ccccc21	D2 antag 33.7
COc1ccc(NC(=O)c2ccc(NC(=O)CN3CCN(c4ccccc4O)CC3)cc2)cc1	none (no result: D2 ag-1, D2 PAM-2, D2 antag, B2AR arrestin)
NNC(=O)c1ccc(COCC(F)(F)F)cc1	D2 antag 53
CCC1CN(C(=O)Nc2ccc(C(=O)O)cc2)c2cc(Cl)ccc2O1 (centres undefined)	none (no result: D2 PAM-1, D2 ag-2, D2 antag, B2AR arrestin)
CCOc1ccc(NC(C)=O)cc1[N+](=O)[O-]	none
O=c1c(/C=C(\O)c2ccccc2)nc2ccccc2n1-c1ccccc1	none
COc1ccc(CCCN2CCC(CN3CCNC(=O)C3=O)CC2)cc1OC	none (no result: D2 ag-1, D2 PAM-2, D2 antag, B2AR arrestin)
CC(NC(=O)c1ccc2c(c1)S(=O)(=O)N=C1CCCCCN12)c1ccc(S(N)(=O)=O)cc1 (centres undefined)	none
CCOc1ccc(S(=O)(=O)N2CCCCC2)cc1NC(=O)Cc1ccsc1	D2 antag 33.9
O=C(CN1CCCC1)N1c2ccccc2Sc2ccc(C(F)(F)F)cc21	none
CCc1ccc(OC(C)C(=O)N(Cc2ccccc2)C2CCS(=O)(=O)C2)cc1 (centres undefined)	none
COC(=O)c1sccc1NC(=O)Nc1ccc(F)cc1	none
COc1c(Cl)cccc1-c1cn2ccc(C)cc2n1	D2 antag 34.8
On1onc2c3cc(-c4ccccc4)nc3ccc21	D2 PAM-1 59
O=C(Nc1ccc(OC(F)(F)F)cc1)c1ccc2nc[nH]c2c1	D2 antag 61.7
Cc1ccccc1OCC(=O)OCC(=O)NC1CCCC1	none (no result: D2 ag-1, D2 PAM-2, D2 antag, B2AR arrestin)
O=c1c2cc(NC(=S)NCCCN3CCC(Cc4ccccc4)CC3)ccc2nc2n1CCCCC2	D2 antag 51.8
COc1ccc(CN2CCN(Cc3cccc(Oc4ccccc4)c3)CC2)c(OC)c1OC	D2 antag 34
Cc1cccc(CSc2nc3ccccc3c(=O)n2C)c1	D2 antag 35
COCC1CCN(Cc2cn(-c3ccccc3F)nc2-c2cc(C)sc2C)CC1	D2 antag 73.5
O=[N+]([O-])c1ccc(S(=O)(=O)c2ccccc2)nc1	D2 ag-2 48.3
CC(C)CC1NC(=S)N(Cc2ccccc2)C1=O (centres undefined)	none
NNC(=O)/C(=C\c1cccs1)NC(=O)c1ccccc1	D2 antag 31
COc1cccc(OC)c1OCCN1CCCC1	none
CCN(C(=O)Cc1c(C(=O)O)[nH]c2ccccc12)c1ccc(OC)cc1	D2 antag 53
CCC1(c2ccccc2)NC(=O)N(CC(=O)NCc2ccc(F)cc2)C1=O (centres undefined)	none
CC(=O)C1=C(C)NC(C)=C(C(C)=O)C1c1ccccc1	D2 ag-2 41
CCC(=O)Nc1c(C)nn(C(=O)CC)c1C	none
O=C(NCc1ccco1)c1cc([N+](=O)[O-])cc([N+](=O)[O-])c1	D2 PAM-1 83
CC(C)(C)c1ccc(OCC(=O)N/N=C/c2cc(Br)ccc2OC(=O)c2ccco2)cc1	D2 antag 34
O=P(OC1CCCCC1)(OC1CCCCC1)C(Nc1ccccc1)c1cccnc1 (centres undefined)	none
COC(=O)c1sccc1NC(=O)NC1CCCCC1	none
CCS(=O)(=O)CCn1c([N+](=O)[O-])cnc1C	none
CNC(=O)CSc1nnc(-c2ccco2)n1-c1cccc(OC)c1	none
COc1ccc(-c2nn(-c3ccccc3)cc2/C=N/NS(=O)(=O)c2ccccc2)cc1	none
Cc1ccc(CNS(=O)(=O)c2c(C(=O)N3CCCCC3)c(C)n(C)c2C)cc1	none
Nc1nc(-c2ccc(Cl)cc2)cn1N	D2 antag 30
CCOC(=O)C1C(=O)Nc2nc(C)nn2C1c1ccccc1 (centres undefined)	D2 antag 42
COc1ccccc1/C=C/CN1CCN(Cc2ccc(F)cc2)C(CCO)C1 (centres undefined)	none (no result: D2 ag-1, D2 PAM-2, D2 antag)
CCCOc1ccccc1C(=O)N(Cc1cccc(Br)c1)C1CCS(=O)(=O)C1 (centres undefined)	D2 antag 47
C/C(=N\NC(=O)c1ccc(Br)cc1)c1cccc(NC(=O)c2cccnc2)c1	D2 antag 32
O=C(NC1CC2CCCC(C1)N2C(=O)Nc1ccc(Cl)c(C(F)(F)F)c1)C1CC1 (centres undefined)	none
Cn1c(-c2ccccc2)c(C(=O)CCl)c2ccccc21	D2 PAM-2 39
N/C(=N\N=C/c1ccc(F)cc1)N/N=C\c1ccc(F)cc1	D2 antag 40
O=C(Nc1cccc2nsnc12)c1ccc(-c2cccc(Cl)c2)o1	D2 PAM-1 51
COc1cc(NC(=O)c2cc3nc(-c4ccccc4)cc(-c4ccccc4)n3n2)c(OC)cc1Cl	none (no result: D2 PAM-1, D2 ag-2, D2 antag, B2AR arrestin)
Cc1ccc(C(C)C)cc1NC(=O)Nc1ccc([N+](=O)[O-])cc1	D2 antag 37
COc1ccc(O)c(CNn2c(-c3ccc(Br)cc3)nc3ccccc3c2=O)c1	D2 antag 50
O=C(Cn1c(=O)sc2ccccc21)OC(CCl)CCl	none
